Laboratory results from PubChem BioAssay (NCI).
Compounds without any hit were thinned out: in the full panel of roughly 83,000, 20% have a hit.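 Note: values are percent growth. 100 is the growth of untreated cells, values between 100 and 0 indicate rising inhibition; between -100 and 0 indicates cell death.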 Calls of active or inactive are those of the source.

The compounds below were run on HOP-62 NSCLC (assay: NCI-60 one-dose screen, 48 h (100 = growth as untreated, 0 = no growth, -100 = all killed)). Conditions: 10 µM unless noted.
Protocol: Growth inhibition of the HOP-62 human Non-Small Cell Lung tumor cell line is measured as a screen for anti-cancer activity. Cells are grown in 96 well plates and exposed to the test compound for 48 hours. Compounds are tested at a single concentration, which is 10^-5 M for most compounds. The reported endpoint is percent growth (GI% or GIPRCNT), where numbers from 0 - 100% represent growth inhibition, and numbers from -100% - 0 represent cell death. For example, a value of 40 represents 60% growth inhibition. A value of 0 means no net growth occurred over the course of the experiment. A value of -40 indicates 40% of cells at the beginning of the experiment died by the end of the experiment. A value of -100 means all cells are dead at the end of the experiment.
NCI-60 Human Tumor Cell Lines Screen was performed using the standard one-dose NCI protocol, which is described in more detail at https://dtp.cancer.gov/discovery_development/nci-60/default.htm.
Compounds with GIPRCNT values below 10 were considered active. Activity score was based on GIPRCNT using the following formula: […]
Score is 0 for GIPRCNT values of 100 or above, 50 for GIPRCNT values of 0, and 100 for GIPRCNT values of -100.

| Compound | growth |
| --- | --- |
| CCCC1CCCCN1C(=O)OCC(C)C (stereo not given) | 118% (inactive) |
| CCCCCCCN(CCCCCCC)C(=N)c1ccnc2ccccc12 | -57.2% (active) |
| Cc1cc(Cl)nc(N(CCNc2ccnc3cc(Cl)ccc23)Cc2ccco2)n1 | 25.6% (inactive) |
| c1csc(-c2nc(-c3cc4ccccc4c(N4CCOCC4)n3)cs2)c1 | 97.6% (inactive) |
| CCCCC(=O)OC1CCCCC1C (stereo not given) | 98.9% (inactive) |
| O=C(/C=C/c1cccc2ccccc12)Nc1ncc(Cc2ccccc2)s1 | 28.7% (inactive) |
| COc1cc(-c2c(C#N)c(-c3cccs3)nc3c2c(-c2ccccc2)nn3-c2ccccc2)ccc1O | 74.5% (inactive) |
| Cc1cc(C)c(NC(=O)c2sc3nc4c(cc3c2N)CCCC4)c(C)c1 | 24.1% (inactive) |
| CCc1cccc(CC)c1NC(=O)c1sc2nc3c(cc2c1N)CCCC3 | 50.5% (inactive) |
| Cn1cccc1/C=C1/SC(=S)N(CCc2ccc(O)cc2)C1=O | 56.3% (inactive) |
| NCCNc1nc(-c2ccccc2)nc2nc(-c3ccccc3)oc12 | 85.6% (inactive) |
| CCN(CC)CCCCCCNc1ccnc2cc(Cl)ccc12 | 82.6% (inactive) |
| N=c1c(S(=O)(=O)c2ccccc2)cc2c(=O)n3ccccc3nc2n1C1CCCC1 | 79% (inactive) |
| COc1ccc2c(c1)C(Br)=C(CCO)C2c1ccccc1 (stereo not given) | 22.1% (inactive) |
| Cn1cc(-c2csc(-c3cn(C(=O)OC(C)(C)C)c4ccccc34)n2)c2cccnc21 | 73.7% (inactive) |
| COc1cc(-c2cc(-c3nc4ccccc4[nH]3)[nH]n2)cc(OC)c1OC | 39.7% (inactive) |
| CC(=O)O[C@H]1CC[C@]2(C)[C@H]3C(=O)C=C4[C@@H]5C[C@](C)(C(=O)N6CCCNCC6)CC[C@]5(C)CC[C@@]4(C)[C@]3(C)CC[C@H]2C1(C)C | -50.4% (active) |
| O=S(=O)(NCCNc1cc(-c2cn(-c3ccccc3)nc2-c2cccc(O)c2)ccn1)c1ccc(Cl)cc1 | 51.4% (inactive) |
| COc1ccc(C(=O)/C=C/c2cc(-c3cc(OC)c(OC)c(OC)c3)n[nH]2)cc1OC | -56.6% (active) |
| CCCCn1c(-c2ccc(O)cc2)cn2c3c(=O)[nH]c(=O)n(C)c3nc12 | 82% (inactive) |

| Compound | growth |
| --- | --- |
| CC(C)=CCC[C@](C)(O)[C@H]1CC[C@]2(C)[C@@H]1CC[C@@H]1[C@@]3(C)C/C(=C/c4cccc([N+](=O)[O-])c4)C(=O)C(C)(C)[C@@H]3CC[C@]12C | 97.4% (inactive) |
| C[C@@H](Oc1ccc(C(=O)NS(=O)(=O)C(C)(C)C)cc1C(F)(F)F)c1ccc(Oc2ccccc2)cn1 | 52.2% (inactive) |
| Cc1cc(N(CCCNc2ccnc3cc(Cl)ccc23)Cc2ccco2)nc(N2CCN(C)CC2)n1 | 48.2% (inactive) |
| Cn1cc(-c2nc(-c3c[nH]c4ncccc34)cs2)c2cc(F)ccc21 | 65.3% (inactive) |
| COc1ccc2c(c1)c(-c1nc(-c3c[nH]c4ncccc34)cs1)cn2CCCN1CCCCC1 | 37.4% (inactive) |
| COC(=O)[C@]12CC[C@@H](C(/C=C/c3cccnc3)=N/O)[C@@H]1[C@H]1CC[C@@H]3[C@@]4(C)CC(=C/c5cccnc5)/C(=N/O)C(C)(C)[C@@H]4CC[C@@]3(C)[C@]1(C)CC2 | 60% (inactive) |
| C=C1C(=O)O[C@H]2[C@H]1CC/C(COC(=O)NCc1c[nH]c3ccccc13)=C\CC[C@@]1(C)O[C@@H]21 | 65.2% (inactive) |
| COC(=O)[C@]12CC[C@@H](C)[C@H](C)[C@@H]1C1=CC(=O)[C@@H]3[C@@]4(C)C[C@@H](OC(C)=O)[C@H](OC(C)=O)[C@@](C)(COC(C)=O)[C@@H]4C(=O)C[C@@]3(C)[C@]1(C)CC2 | 58.2% (inactive) |
| N#C/C(=C\c1ccc(-c2ccc(Br)cc2)o1)c1nc(-c2cccs2)cs1 | 107% (inactive) |
| CN1CCN(c2ccc3nc(-c4[nH]ncc4Nc4ncnc5c4OCCCN5)[nH]c3c2)CC1 | -48.4% (active) |
| C=C(C)[C@@H]1CC[C@]2(C)[C@H](CC[C@@H]3[C@H]4[C@H]5OC[C@@]4(CCC5(C)C)CC[C@]32C)[C@@]1(C)CCCN | 96.3% (inactive) |
| Nc1c(C(=O)Nc2c(Cl)cccc2Cl)sc2nc3c(cc12)C(=O)CCC3 | 30.7% (inactive) |
| Nc1nc2c3ccncc3cc(-c3cccc(Cl)c3)c2c2cnccc12 | 44.1% (inactive) |
| CCSc1ncnc2c1ncn2C1OC(CO)C(O)C1O (stereo not given) | 21.1% (inactive) |
| CC(=O)c1c(C)[nH]c(-c2nc3ccc(N4CCN(C)CC4)cc3[nH]2)c1-c1ccc(N(C)C)cc1 | 24.6% (inactive) |
| COc1cc(/C=N/Nc2ncnc3c2c(C)nn3-c2ccc(F)cc2)ccc1O | 106% (inactive) |
| Nc1ccc(Cl)cn1 | 95% (inactive) |
| CC1(C)C(=O)/C(=C\c2ccccn2)C[C@]2(C)[C@H]3CC[C@@H]4[C@@H](C(=O)/C=C/c5ccccn5)CC[C@@]4(C)[C@]3(C)CC[C@@H]12 | -26.7% (active) |
| Cn1cc(-c2csc(-c3cn(CCN)c4ccc(Br)cc34)n2)c2cccnc21 | 67.2% (inactive) |
| Cc1cc2nc3c4cc(N)ccc4n(CCN(C)C)c3nc2cc1C | 19% (inactive) |
